Experimental data as given in PubChem BioAssay (EPA / NIEHS).
Records with an inconclusive call do not appear. Active and inactive are the calls of the source. How the source made its calls, unless noted: active means hit-call score of the fitted dose curve at least 0.9, where 1 is the maximum; inconclusive means response in the unintended direction; inactive means score below 0.9.

Key:
[1] = target: Steroid hormone receptor ERR1 (Homo sapiens) (UniProt P11474); assay: ATG_ERRa_TRANS: Attagene TRANS-FACTORIAL HepG2 Assay for human Estrogen-Related Receptor alpha (ERRa) (AID 2282971); settings: HepG2 Attagene TRANS reporter, ERRa transactivation
Steroid hormone receptor ERR1 (Homo sapiens), sequence (P11474 whole entry, looked up, the tested form may be a part): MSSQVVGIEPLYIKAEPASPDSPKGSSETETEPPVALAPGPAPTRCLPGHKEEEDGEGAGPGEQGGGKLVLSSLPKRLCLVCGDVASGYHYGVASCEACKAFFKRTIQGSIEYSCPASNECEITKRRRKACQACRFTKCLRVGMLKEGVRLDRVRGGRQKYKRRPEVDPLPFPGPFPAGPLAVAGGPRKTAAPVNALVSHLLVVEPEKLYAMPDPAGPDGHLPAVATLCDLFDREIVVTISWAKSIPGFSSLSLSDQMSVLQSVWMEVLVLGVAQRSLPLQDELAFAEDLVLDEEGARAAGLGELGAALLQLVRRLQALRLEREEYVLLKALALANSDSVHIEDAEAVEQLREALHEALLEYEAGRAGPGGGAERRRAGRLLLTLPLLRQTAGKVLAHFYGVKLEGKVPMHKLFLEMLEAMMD
Summary of the method: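 Transfected HepG2, 24 h dosing, ERRa-Gal4 chimera driving GAL4-UAS reporter. Readout: reporter mRNA via RT-PCR plus capillary electrophoresis (fluorescence). Positive direction vs DMSO control.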

[2] = target: X-box-binding protein 1 (Homo sapiens) (UniProt P17861); assay: ATG_Xbp1_CIS: Attagene CIS-FACTORIAL HepG2 Assay for human X-box Binding Protein 1 (XBP1) (AID 2282972; active means hit-call score of the fitted dose curve at least 0.9, where 1 is the maximum; inactive means score below 0.9); settings: HepG2 XBP1 cis-element reporter, Attagene multiplex; actives raise or lower the signal
Summary of the method: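 HepG2, transient MRTU transfection (cis-promoter driven), 24 h compound exposure. Total RNA → oligo(dT) RT → PCR → 6-FAM labeling → HpaI cut → CE. Bidirectional fit vs DMSO.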

[3] = target: Androgen receptor (Homo sapiens) (UniProt P10275); assay: ATG_AR_TRANS: Attagene TRANS-FACTORIAL HepG2 Assay for human Androgen Receptor (AR) (AID 2282973); settings: HepG2 Attagene TRANS-FACTORIAL AR reporter transcription
Androgen receptor (Homo sapiens), sequence (P10275 whole entry, looked up, the tested form may be a part): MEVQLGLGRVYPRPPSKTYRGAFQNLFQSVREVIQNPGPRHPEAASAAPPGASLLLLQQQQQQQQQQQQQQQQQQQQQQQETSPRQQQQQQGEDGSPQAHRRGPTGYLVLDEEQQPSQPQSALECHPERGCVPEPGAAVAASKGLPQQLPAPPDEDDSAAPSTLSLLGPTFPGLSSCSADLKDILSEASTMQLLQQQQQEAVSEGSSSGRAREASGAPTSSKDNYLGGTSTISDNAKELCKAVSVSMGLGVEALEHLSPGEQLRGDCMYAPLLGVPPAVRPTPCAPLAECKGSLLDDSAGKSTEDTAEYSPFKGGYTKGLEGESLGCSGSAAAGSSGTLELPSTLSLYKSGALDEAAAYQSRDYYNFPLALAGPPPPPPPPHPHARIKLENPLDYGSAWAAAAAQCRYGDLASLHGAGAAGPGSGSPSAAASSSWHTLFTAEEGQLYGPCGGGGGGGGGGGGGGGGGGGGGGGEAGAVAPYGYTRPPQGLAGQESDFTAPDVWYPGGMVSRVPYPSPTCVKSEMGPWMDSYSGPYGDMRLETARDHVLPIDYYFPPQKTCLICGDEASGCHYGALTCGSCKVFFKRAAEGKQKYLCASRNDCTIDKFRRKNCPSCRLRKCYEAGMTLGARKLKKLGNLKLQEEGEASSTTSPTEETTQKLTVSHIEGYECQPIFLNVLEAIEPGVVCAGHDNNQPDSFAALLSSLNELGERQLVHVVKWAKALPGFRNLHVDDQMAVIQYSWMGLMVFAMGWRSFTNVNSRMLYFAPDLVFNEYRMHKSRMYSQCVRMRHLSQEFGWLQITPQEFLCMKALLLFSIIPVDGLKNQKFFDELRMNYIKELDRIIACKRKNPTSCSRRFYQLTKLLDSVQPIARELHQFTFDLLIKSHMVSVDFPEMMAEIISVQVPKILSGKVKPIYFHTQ
Summary of the method: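 Readout is reporter transcript abundance, quantified by fluorescent RT-PCR products separated on capillary electrophoresis. Human HepG2 liver cells carried transiently transfected NR-Gal4 chimera plus GAL4-UAS reporter constructs and were dosed for 24 h; activity scored upward versus DMSO.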

[4] = ATG_M_19_TRANS: Attagene TRANS-FACTORIAL HepG2 Assay for M19 Transcription Factor (Internal Marker) (AID 2282974); settings: HepG2 Attagene TRANS-FACTORIAL M19 internal marker reporter
Summary of the method: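 Background-control readout: after 24 h chemical exposure of transfected HepG2 carrying GAL4-driven reporter units, RNA was reverse-transcribed, amplified, fluorescently labeled and sized by capillary electrophoresis; gain-of-signal fit against DMSO.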

[5] = ATG_GAL4_TRANS: Attagene TRANS-FACTORIAL HepG2 Assay for GAL4 (Internal Marker) (AID 2282976); settings: HepG2 Attagene TRANS GAL4 internal marker reporter
Summary of the method: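 RT-PCR/capillary electrophoresis readout of reporter mRNA. HepG2, transient MRTU transfection (GAL4-UAS reporters), 24 h compound exposure. Background-control endpoint, positive direction vs DMSO baseline.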

[6] = target: Glucocorticoid receptor (Homo sapiens) (UniProt P04150); assay: ATG_GR_TRANS: Attagene TRANS-FACTORIAL HepG2 Assay for human Glucocorticoid Receptor (GR) (AID 2282978); settings: HepG2 Attagene TRANS GR reporter, mRNA transcription;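 further: activators score as hits since higher reporter transcript over DMSO is fitted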
Summary of the method: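 Readout is reporter transcript from a chimeric GR-Gal4 acting on GAL4-UAS in transfected human HepG2 liver cells after 24 h exposure, quantified by RT-PCR and capillary electrophoresis. Activation fitted upward against DMSO.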

[7] = target: Oxysterols receptor LXR-alpha (Homo sapiens) (UniProt Q13133); assay: ATG_LXRa_TRANS: Attagene TRANS-FACTORIAL HepG2 Assay for human Liver X Receptor alpha (LXRa) (AID 2282980); settings: HepG2 Attagene TRANS reporter, LXRa transactivation
Oxysterols receptor LXR-alpha (Homo sapiens), sequence (Q13133 whole entry, looked up, the tested form may be a part): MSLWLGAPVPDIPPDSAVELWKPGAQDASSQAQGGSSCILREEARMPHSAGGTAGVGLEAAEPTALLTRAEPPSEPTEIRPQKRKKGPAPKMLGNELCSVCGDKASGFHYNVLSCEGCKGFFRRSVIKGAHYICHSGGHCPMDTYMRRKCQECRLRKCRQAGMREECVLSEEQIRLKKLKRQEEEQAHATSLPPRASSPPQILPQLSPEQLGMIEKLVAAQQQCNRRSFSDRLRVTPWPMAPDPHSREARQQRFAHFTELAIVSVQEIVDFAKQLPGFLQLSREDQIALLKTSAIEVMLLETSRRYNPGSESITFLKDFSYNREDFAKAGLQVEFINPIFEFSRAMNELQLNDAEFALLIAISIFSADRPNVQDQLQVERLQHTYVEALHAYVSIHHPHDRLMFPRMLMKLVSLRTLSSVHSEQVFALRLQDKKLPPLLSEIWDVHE
Summary of the method: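 Read-out: reporter transcript levels by RT-PCR plus capillary electrophoresis, fluorescence intensity. Transiently transfected HepG2, exogenous NR-GAL4 chimera, GAL4-UAS reporters; 24 h compound exposure. Activity = increase over DMSO negative control.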

[8] = ATG_M_06_TRANS: Attagene TRANS-FACTORIAL HepG2 Assay for M06 Transcription Factor (Internal Marker) (AID 2282983); settings: HepG2 Attagene TRANS M06 internal marker reporter
Summary of the method: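 After a 24 h chemical treatment of transfected HepG2, RNA underwent DNase I treatment, reverse transcription and reporter-specific PCR; labelled, HpaI-digested products were sized by capillary electrophoresis. Signal increase relative to DMSO defined activity.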

[9] = ATG_M_32_TRANS: Attagene TRANS-FACTORIAL HepG2 Assay for M32 Transcription Factor (Internal Marker) (AID 2282984); settings: HepG2 Attagene TRANS M32 internal marker reporter;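 further: transcript level of a background control reporter unit measured by RT-PCR and capillary electrophoresis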
Summary of the method: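 HepG2 cells transiently transfected with multiple GAL4-UAS reporter transcription units, dosed for 24 hours; reporter mRNA quantified by RT-PCR, 6-FAM primer extension, HpaI digestion and capillary electrophoresis. Gain-of-signal fitted versus DMSO baseline; internal background-control marker.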

[10] = target: Transcriptional activator Myb (Homo sapiens) (UniProt P10242); assay: ATG_Myb_CIS: Attagene CIS-FACTORIAL HepG2 Assay for human Myeloblastosis (Myb) Proto-Oncogene Transcription Factor (AID 2282986; active means hit-call score of the fitted dose curve at least 0.9, where 1 is the maximum; inactive means score below 0.9); settings: HepG2 Attagene CIS-FACTORIAL Myb reporter transcription; actives raise or lower the signal
Transcriptional activator Myb (Homo sapiens), sequence (P10242 whole entry, looked up): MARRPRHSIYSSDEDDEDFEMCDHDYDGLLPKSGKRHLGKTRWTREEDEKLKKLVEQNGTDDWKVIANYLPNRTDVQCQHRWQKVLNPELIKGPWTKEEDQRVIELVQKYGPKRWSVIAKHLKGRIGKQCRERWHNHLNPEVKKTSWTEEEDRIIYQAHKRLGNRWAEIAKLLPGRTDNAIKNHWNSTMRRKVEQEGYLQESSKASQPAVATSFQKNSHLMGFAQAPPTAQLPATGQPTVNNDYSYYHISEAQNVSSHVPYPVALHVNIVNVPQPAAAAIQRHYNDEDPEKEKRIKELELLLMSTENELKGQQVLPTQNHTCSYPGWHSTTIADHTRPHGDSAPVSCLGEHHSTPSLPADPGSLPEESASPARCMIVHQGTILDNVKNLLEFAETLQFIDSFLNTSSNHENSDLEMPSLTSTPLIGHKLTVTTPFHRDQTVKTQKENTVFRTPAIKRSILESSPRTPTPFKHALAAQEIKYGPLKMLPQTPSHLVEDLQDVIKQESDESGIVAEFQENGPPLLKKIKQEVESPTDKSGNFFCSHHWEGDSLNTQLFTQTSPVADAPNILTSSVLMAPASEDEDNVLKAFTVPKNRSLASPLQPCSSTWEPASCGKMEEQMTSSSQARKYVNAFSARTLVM
Summary of the method: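 Reporter mRNA is quantified by RT-PCR and capillary electrophoresis 24 h after dosing HepG2 cells transfected with cis-regulated reporter units, which track endogenous transcription factor activity. Gain and loss of signal are fitted versus DMSO baseline.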

[11] = target: Nuclear respiratory factor 1 (Homo sapiens) (UniProt Q16656); assay: ATG_NRF1_CIS: Attagene CIS-FACTORIAL HepG2 Assay for human Nuclear Respiratory Factor 1 (NRF1) Orphan Gene (AID 2282987; active means hit-call score of the fitted dose curve at least 0.9, where 1 is the maximum; inactive means score below 0.9); settings: HepG2 NRF1 cis-element reporter, Attagene multiplex; actives raise or lower the signal
Nuclear respiratory factor 1 (Homo sapiens), sequence (Q16656 whole entry, looked up): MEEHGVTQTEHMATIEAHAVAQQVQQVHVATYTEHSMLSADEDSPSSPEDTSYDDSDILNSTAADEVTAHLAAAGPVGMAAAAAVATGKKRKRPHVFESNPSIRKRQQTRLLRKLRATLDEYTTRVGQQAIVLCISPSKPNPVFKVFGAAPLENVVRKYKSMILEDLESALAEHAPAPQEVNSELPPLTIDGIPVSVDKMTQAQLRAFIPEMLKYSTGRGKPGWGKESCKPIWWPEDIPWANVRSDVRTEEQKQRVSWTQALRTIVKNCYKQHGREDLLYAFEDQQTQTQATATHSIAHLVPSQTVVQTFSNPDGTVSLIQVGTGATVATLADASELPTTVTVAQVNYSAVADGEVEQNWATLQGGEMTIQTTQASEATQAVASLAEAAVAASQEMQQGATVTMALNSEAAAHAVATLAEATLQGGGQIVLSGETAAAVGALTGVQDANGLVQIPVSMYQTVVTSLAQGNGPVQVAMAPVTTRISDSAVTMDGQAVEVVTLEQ
Summary of the method: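 Endogenous NRF1-driven reporter transcription in transfected HepG2 cells after 24 h treatment. Readout: RT-PCR products, 6-FAM labelled and resolved by capillary electrophoresis; changes fitted both directions relative to DMSO.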

[12] = ATG_NFI_CIS: Attagene CIS-FACTORIAL HepG2 Assay for human Nuclear Factor I (NFI) (AID 2282989; active means hit-call score of the fitted dose curve at least 0.9, where 1 is the maximum; inactive means score below 0.9); settings: HepG2 cis-regulatory reporter, NFI response element transcription; actives raise or lower the signal
Summary of the method: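 HepG2, transient MRTU, 24 h exposure; RNA→cDNA→PCR→FAM label→HpaI→CE fluorescence. Bidirectional fit, DMSO = baseline.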

[13] = target: Myc proto-oncogene protein (Homo sapiens) (UniProt P01106); assay: ATG_Myc_CIS: Attagene CIS-FACTORIAL HepG2 Assay for human Myelocytomatosis (Myc) Proto-Oncogene Transcription Factor (AID 2282990; active means hit-call score of the fitted dose curve at least 0.9, where 1 is the maximum; inactive means score below 0.9); settings: HepG2, Attagene cis-reporter transcription factor activity; actives raise or lower the signal
Summary of the method: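 Multiplexed cis-reporter transcription in HepG2 cells after 24 h chemical treatment. Reporter mRNA measured by RT-PCR and capillary electrophoresis fluorescence; activity fitted bidirectionally against DMSO control.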

[14] = target: Estrogen receptor (Homo sapiens) (UniProt P03372); assay: ATG_ERa_TRANS: Attagene TRANS-FACTORIAL HepG2 Assay for human Estrogen Receptor alpha (ERa) (AID 2282970); settings: HepG2 Attagene TRANS ERa GAL4 reporter, mRNA
Estrogen receptor (Homo sapiens), sequence (P03372 whole entry, looked up, the tested form may be a part): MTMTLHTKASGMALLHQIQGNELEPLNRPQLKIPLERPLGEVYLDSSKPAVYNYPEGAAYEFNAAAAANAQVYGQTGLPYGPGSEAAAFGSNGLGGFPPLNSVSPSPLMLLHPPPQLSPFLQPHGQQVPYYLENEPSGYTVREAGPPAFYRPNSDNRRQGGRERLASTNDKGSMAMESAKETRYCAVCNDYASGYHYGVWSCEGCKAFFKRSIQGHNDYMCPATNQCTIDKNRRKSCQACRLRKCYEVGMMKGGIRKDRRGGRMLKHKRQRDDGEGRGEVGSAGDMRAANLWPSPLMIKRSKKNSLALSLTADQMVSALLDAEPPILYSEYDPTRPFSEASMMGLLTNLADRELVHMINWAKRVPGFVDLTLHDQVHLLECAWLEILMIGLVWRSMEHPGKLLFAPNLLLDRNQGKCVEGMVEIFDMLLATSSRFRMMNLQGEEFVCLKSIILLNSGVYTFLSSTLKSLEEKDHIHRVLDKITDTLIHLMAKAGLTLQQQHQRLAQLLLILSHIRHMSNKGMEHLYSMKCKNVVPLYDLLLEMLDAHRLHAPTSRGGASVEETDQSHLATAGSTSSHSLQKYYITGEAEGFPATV
Summary of the method: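 After 24 h of compound treatment, RNA from HepG2 cells bearing transfected GAL4-UAS reporter constructs is converted to cDNA, amplified and fluorescently labelled. Capillary electrophoresis resolves the ERa-linked reporter; DMSO serves as negative control.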

[15] = target: Oxysterols receptor LXR-beta (Homo sapiens) (UniProt P55055); assay: ATG_LXRb_TRANS: Attagene TRANS-FACTORIAL HepG2 Assay for human Liver X Receptor beta (LXRb) (AID 2282981); settings: HepG2 Attagene TRANS GAL4-LXRb reporter, mRNA
Summary of the method: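 HepG2 cells transiently transfected with multiple reporter transcription units carrying chimeric NR-Gal4 proteins acting on GAL4-UAS reporters; compound exposure 24 h. Reporter mRNA quantified by RT-PCR, 6-FAM labelling, HpaI digestion and capillary electrophoresis; gain of signal versus DMSO.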

[16] = target: Hepatocyte nuclear factor 4-alpha (Homo sapiens) (UniProt P41235); assay: ATG_HNF4a_TRANS: Attagene TRANS-FACTORIAL HepG2 Assay for human Hepatocyte Nuclear Factor 4 alpha (HNF4a) (AID 2282982); settings: HepG2 HNF4a transactivation reporter, mRNA readout
Hepatocyte nuclear factor 4-alpha (Homo sapiens), sequence (P41235 whole entry, looked up, the tested form may be a part): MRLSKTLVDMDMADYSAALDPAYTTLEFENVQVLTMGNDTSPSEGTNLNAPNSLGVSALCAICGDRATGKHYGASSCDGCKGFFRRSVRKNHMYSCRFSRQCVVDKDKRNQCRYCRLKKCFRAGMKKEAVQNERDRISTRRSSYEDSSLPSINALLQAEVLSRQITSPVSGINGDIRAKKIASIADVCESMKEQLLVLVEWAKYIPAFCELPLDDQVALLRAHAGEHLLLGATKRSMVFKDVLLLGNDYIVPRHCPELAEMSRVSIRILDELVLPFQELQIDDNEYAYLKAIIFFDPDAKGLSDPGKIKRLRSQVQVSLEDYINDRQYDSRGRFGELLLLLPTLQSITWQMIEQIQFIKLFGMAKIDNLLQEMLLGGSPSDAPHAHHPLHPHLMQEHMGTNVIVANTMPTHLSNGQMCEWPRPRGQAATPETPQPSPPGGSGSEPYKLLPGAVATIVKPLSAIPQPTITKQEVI
Summary of the method: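 HepG2 cells transiently transfected with multiplexed GAL4-UAS reporter units responsive to chimeric NR-GAL4 proteins; compound exposure 24 h. Reporter mRNA quantified by RT-PCR, 6-FAM labelling, HpaI digestion and capillary electrophoresis; gain of signal versus DMSO baseline.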

[17] = target: Estrogen-related receptor gamma (Homo sapiens) (UniProt P62508); assay: ATG_ERRg_TRANS: Attagene TRANS-FACTORIAL HepG2 Assay for human Estrogen-Related Receptor gamma (ERRg) (AID 2282977); settings: HepG2 Attagene TRANS reporter, ERRg transactivation;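 further: hits increase reporter signal over DMSO so potencies reflect activators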
Estrogen-related receptor gamma (Homo sapiens), sequence (P62508 whole entry, looked up, the tested form may be a part): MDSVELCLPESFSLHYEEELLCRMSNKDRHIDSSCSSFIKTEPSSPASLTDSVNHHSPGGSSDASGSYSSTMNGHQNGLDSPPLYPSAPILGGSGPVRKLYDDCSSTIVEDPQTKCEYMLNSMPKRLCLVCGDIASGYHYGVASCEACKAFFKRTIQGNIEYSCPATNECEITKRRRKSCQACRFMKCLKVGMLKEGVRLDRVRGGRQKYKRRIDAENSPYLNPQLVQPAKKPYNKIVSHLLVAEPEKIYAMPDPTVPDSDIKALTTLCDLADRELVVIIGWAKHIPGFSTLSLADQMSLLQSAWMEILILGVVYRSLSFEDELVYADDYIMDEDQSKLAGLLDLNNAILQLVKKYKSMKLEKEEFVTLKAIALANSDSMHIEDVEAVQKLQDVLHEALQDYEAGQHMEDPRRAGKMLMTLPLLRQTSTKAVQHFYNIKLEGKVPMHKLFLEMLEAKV
Summary of the method: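 HepG2 cells transiently transfected with multiplexed GAL4-UAS reporter units and chimeric NR-Gal4 constructs were exposed to test chemicals for 24 h. Reporter mRNA was measured by RT-PCR, 6-FAM primer extension, HpaI digestion and capillary electrophoresis; gain-of-signal versus DMSO.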

[18] = target: Bile acid receptor (Homo sapiens) (UniProt Q96RI1); assay: ATG_FXR_TRANS: Attagene TRANS-FACTORIAL HepG2 Assay for Farnesoid X Receptor (FXR) (AID 2282979); settings: HepG2 Attagene TRANS FXR-GAL4 reporter transcription;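 further: hits raise reporter mRNA above DMSO so AC50 marks FXR activation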
Bile acid receptor (Homo sapiens), sequence (Q96RI1 whole entry, looked up, the tested form may be a part): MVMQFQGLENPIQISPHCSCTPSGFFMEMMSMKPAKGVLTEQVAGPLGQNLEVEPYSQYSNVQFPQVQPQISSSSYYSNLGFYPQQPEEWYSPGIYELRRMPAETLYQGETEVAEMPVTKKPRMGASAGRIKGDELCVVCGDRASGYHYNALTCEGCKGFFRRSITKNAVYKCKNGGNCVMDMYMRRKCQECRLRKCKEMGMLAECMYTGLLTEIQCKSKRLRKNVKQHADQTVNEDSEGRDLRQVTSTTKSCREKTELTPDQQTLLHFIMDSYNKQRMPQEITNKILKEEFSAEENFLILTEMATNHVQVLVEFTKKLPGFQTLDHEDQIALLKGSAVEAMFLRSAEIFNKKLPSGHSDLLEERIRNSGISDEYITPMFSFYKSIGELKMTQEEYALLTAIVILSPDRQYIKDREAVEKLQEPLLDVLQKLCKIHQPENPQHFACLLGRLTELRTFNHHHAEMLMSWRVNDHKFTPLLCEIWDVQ
Summary of the method: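 Read-out: fluorescent reporter transcripts quantified by capillary electrophoresis after RT-PCR of total RNA. Source cells were HepG2 transiently carrying chimeric NR-GAL4 plus GAL4-UAS reporter units, dosed 24 h. Activity fitted upward relative to DMSO baseline.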

[19] = target: Nuclear receptor subfamily 4 group A member 2 (Homo sapiens) (UniProt P43354); assay: ATG_NURR1_TRANS: Attagene TRANS-FACTORIAL HepG2 Assay for human Nuclear Receptor Related Protein 1 (NURR1) (AID 2282985); settings: HepG2 Attagene TRANS reporter, mRNA readout
Summary of the method: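 HepG2 cells transiently transfected with GAL4-UAS reporter units and chimeric NR-Gal4 constructs; chemical exposure 24 h. Reporter mRNA quantified by RT-PCR, fluorescent labelling and capillary electrophoresis; gain of signal fitted relative to DMSO baseline.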

Measured: AC50

COCCl
inactive: [1] | [2] | [3] | [4] | [5] | [6] | [7] | [8] | [9] | [10] | [11] | [12] | [13]

Oc1ccc(Cc2ccc(O)cc2)cc1
active: [14] 0.842 µM
inactive: [2] | [6] | [15] | [16] | [9] | [10] | [11] | [12]

CC(O)(CS(=O)(=O)c1ccc(F)cc1)C(=O)Nc1ccc(C#N)c(C(F)(F)F)c1 (centres undefined)
inactive: [1] | [2] | [4] | [5] | [6] | [7] | [15] | [8] | [9] | [11] | [12]

N#Cc1ccc(Cl)cc1
inactive: [1] | [2] | [4] | [17] | [15] | [8] | [9] | [10] | [11] | [12] | [13]

FC(F)OCC(F)(F)C(F)(F)F
inactive: [1] | [2] | [5] | [18] | [16] | [8] | [11] | [12] | [13]

CCOC(=O)c1ccccc1S(=O)(=O)NC(=O)Nc1nc(Cl)cc(OC)n1
inactive: [2] | [3] | [6] | [16] | [8] | [9] | [19] | [11] | [12] | [13]

C=CCOC(F)(C(F)(F)F)C(F)(F)F
inactive: [1] | [2] | [3] | [5] | [17] | [6] | [18] | [7] | [16] | [19] | [11] | [12] | [13]

OCCCCO
inactive: [2] | [4] | [5] | [17] | [15] | [8] | [19] | [10] | [11] | [12]

ClCCN1CCOCC1
inactive: [14] | [2] | [7] | [16] | [8] | [9] | [19] | [10] | [11] | [12] | [13]

Clc1cccc(Cl)c1Cl
inactive: [1] | [2] | [17] | [15] | [16] | [8] | [10] | [12] | [13]

OCC(c1ccc(Cl)cc1)c1ccc(Cl)cc1
active: [2] 56.3 µM
inactive: [14] | [6] | [18] | [16] | [8] | [9] | [11] | [12] | [13]

O=C/C(Cl)=C(/Cl)C(=O)O
inactive: [2] | [17] | [18] | [15] | [16] | [8] | [9] | [19] | [10] | [11] | [12] | [13]
active: [14] 156 µM
